Experimental data taken from paper PMC5540273 (PLoS ONE, 2017).

How the values were obtained:
Conditions in all cases: concentration: 1 μM, replicates: in singlicate; n = 1
[1] = system: T1, RSK2(Kin.Dom.1-N-terminal)
T1 construct: gene RPS6KA3

[2] = system: T2, RSK2(Kin.Dom.2-C-terminal)
T2 construct: gene RPS6KA3

[3] = system: T3, RSK3(Kin.Dom.1-N-terminal)
T3 construct: gene RPS6KA2

[4] = system: T4, RSK3(Kin.Dom.2-C-terminal)
T4 construct: gene RPS6KA2

[5] = system: T5, RSK4(Kin.Dom.1-N-terminal)
T5 construct: gene RPS6KA6

[6] = system: T6, RSK4(Kin.Dom.2-C-terminal)
T6 construct: gene RPS6KA6

[7] = system: S6K1
[8] = system: SBK1
[9] = system: SGK2
[10] = system: SGK3
[11] = system: SGK
[12] = system: SIK2
[13] = system: SIK
[14] = system: SLK
[15] = system: T7, SNARK
T7 construct: gene NUAK2

[16] = system: SNRK
[17] = system: SRC
[18] = system: SRMS
[19] = system: SRPK1
[20] = system: SRPK2
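Note: KINOMEscan kinase panel screen.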

Compound | %Inh [1] | %Inh [2] | %Inh [3] | %Inh [4] | %Inh [5] | %Inh [6] | %Inh [7] | %Inh [8] | %Inh [9] | %Inh [10] | %Inh [11] | %Inh [12] | %Inh [13] | %Inh [14] | %Inh [15] | %Inh [16] | %Inh [17] | %Inh [18] | %Inh [19] | %Inh [20]
CNc1ncnc2[nH]ncc12 [SKF-18355] | 46% | 0% | 5% | 22% | 16% | 0% | 24% | 0% | 0% | 0% | 6% | 0% | 0% | 10% | 0% | 0% | 17% | 22% | 0% | 0%
O=C(NCCNc1ccnc(Nc2ccc(F)cc2)n1)c1cc2ccccc2s1 [GSK1379874] | 0% | 0% | 0% | 0% | 0% | 1% | 0% | 0% | 0% | 0% | 0% | 0% | 0% | 17% | 0% | 0% | 0% | 0% | 3% | 19%
COc1cc2c(cc1OCCN1CCN(C)CC1)ncc1c3ccc(C#N)cc3[nH]c21 | 61% | 42% | 33% | 47% | 67% | 44% | 53% | 72% | 43% | 19% | 78% | 88% | 17% | 34% | 97.1% | 27% | 0% | 0% | 7% | 0%
COc1ccc(Nc2ncc(C#N)c(Nc3ccccc3C(N)=O)n2)cc1N1CCN(C)CC1.Cl [GSK1558669] | 100% | 7% | 99.7% | 11% | 100% | 50% | 99.9% | 93.9% | 58% | 95.3% | 87% | 96.4% | 98.7% | 100% | 99.8% | 85% | 100% | 99.5% | 99.9% | 66%
NS(=O)(=O)CCc1cccc(Nc2nccc(-c3c(-c4cccc(NC(=O)c5c(F)cccc5F)c4)nn4ccccc34)n2)c1 [GSK336735] | 15% | 0% | 45% | 0% | 0% | 2% | 20% | 27% | 0% | 3% | 0% | 37% | 94.7% | 97.7% | 86% | 0% | 97.8% | 98.8% | 62% | 0%
O=c1cc(N2CCOCC2)nc2n(Cc3cccc4ccccc34)ccn12 [GSK2333389] | 0% | 0% | 2% | 0% | 0% | 8% | 0% | 14% | 0% | 0% | 0% | 0% | 0% | 0% | 0% | 0% | 0% | 0% | 29% | 0%
CCCCCc1nc2c(N)ncnc2n1CCCCC [SKF-97255] | 32% | 0% | 0% | 7% | 20% | 0% | 13% | 0% | 0% | 0% | 0% | 1% | 8% | 8% | 0% | 0% | 14% | 25% | 0% | 11%
N#Cc1c(N2CCOCC2)sc(-c2ccn[nH]2)c1-c1ccc(Cl)cc1 | 9% | 0% | 13% | 2% | 2% | 10% | 7% | 35% | 23% | 8% | 23% | 4% | 13% | 17% | 5% | 12% | 0% | 0% | 0% | 0%
Cn1ccc2ncnc(Oc3ccc(NC(=O)Nc4ccncc4)c(Cl)c3)c21 | 0% | 0% | 0% | 0% | 0% | 0% | 0% | 0% | 2% | 0% | 0% | 0% | 0% | 0% | 0% | 0% | 13% | 0% | 0% | 0%
CN1c2ccc(NCc3ccc(F)cc3)cc2-c2c(cnn2C)S1(=O)=O | 23% | 31% | 10% | 22% | 0% | 98.7% | 10% | 0% | 18% | 4% | 5% | 11% | 0% | 0% | 0% | 0% | 3% | 0% | 0% | 0%
NS(=O)(=O)c1cccc(-c2ccc3nccc(-c4cccc(S(N)(=O)=O)c4)c3c2)c1 [GW867253] | 31% | 56% | 0% | 11% | 12% | 30% | 16% | 0% | 0% | 0% | 9% | 1% | 0% | 0% | 0% | 0% | 0% | 27% | 0% | 0%
